# Results: the supplement of paper PMC4466236
# In all, about 33,000 sequences were measured (“E-score (dimensionless, -0.5 to 0.5)”: median about -0.058, highest 2% from about 0.35 on). Many of the other results were omitted from the sample, so the highest values are more common in it than they were.
# System: MvaT
# Assay: PBM 8-mer E-score (mean of HK and ME arrays) (E-score (dimensionless, -0.5 to 0.5)); higher = stronger relative binding preference
# Outline: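 Full-length P. aeruginosa MvaT carrying an N-terminal glutathione S-transferase tag was tested by protein binding microarray following a previously described protocol. Two universal double-stranded 60-mer arrays, ME and HK, were used, each with a constant 25-mer primer region and a variable 35-mer region covering all 8-mers. The rank-based E-score is the mean of the two arrays, parsed with a custom script. Its range runs from -0.5 to 0.5 for each 8-mer.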
row,Sequence,PBM 8-mer E-score
1,AAGCCGGA,-0.238
2,GCAGGACC,-0.179
3,ATAGTGTG,0.179
4,AAATAAAC,0.334
5,CCAAATTA,0.228
6,AATTCTAC,0.188
7,CTGTTTAA,0.302
8,ATATAAAC,0.433
9,GATAATAA,0.404
10,AATGTATA,0.366
11,ACTAATAT,0.407
12,AAATAAAG,0.405
13,AGTTAAAG,0.209
14,GAAATTAC,0.247
15,TAGTTTAA,0.398
16,CCAATTAG,0.073
17,ACATATAT,0.47
18,AAATTAGG,0.165
19,ACACGAGT,-0.0299
20,ATCCAGAA,0.0751
21,CAATAATG,0.322
22,ACGTTAAA,0.256
23,GCCGCTCA,-0.105
24,ACGCACTC,-0.0389
25,ATCCAAAA,0.1
26,GGATATAC,0.208
27,ACCCCATA,-0.17

row,Sequence,PBM 8-mer E-score
1,CCCGTACA,-0.0141
2,AACGAGAG,-0.094
3,AATGACCG,-0.00123
4,ATTCATTA,0.219
5,AATAAAAG,0.309
6,GTTAATTA,0.415
7,ACGAGGCT,-0.135
8,TGCTATAA,0.285
9,ATATTTTG,0.319
10,CATTAATA,0.369
11,CTAAATAG,0.102
12,ATCTATAG,0.146
13,GAGTTAGC,-0.00613
14,CTTAATTC,0.281
15,AGTGCGCA,0.13
16,ATGATCAA,0.176
17,AATTATTC,0.352
18,TAAAGTAA,0.365
19,GAGCTGGC,-0.277
20,AATACTAA,0.356
21,GGGTCCAC,-0.22
22,CAGGCAGG,-0.314
23,GTGCGTTA,0.133
24,ATTACTCG,0.169
25,CCAATCGG,-0.128
26,AAGCAGCC,-0.138
27,GCCTGACA,-0.188

row,Sequence,PBM 8-mer E-score
1,AGACCTCG,-0.132
2,GAAAAAAA,0.0648
3,GCTCAAAC,0.0144
4,TGCTTTAA,0.094
5,ATATATGA,0.439
6,GAAGTTTA,0.304
7,ATTATAGC,0.282
8,AATGTGAG,0.0855
9,AAATCATG,-0.0303
10,AACGCGTG,-0.0417
11,AAATATTT,0.463
12,AGGCCATG,-0.221
13,GCTCACAC,-0.19
14,ACAATAAT,0.401
15,CAGGACAC,-0.248
16,ATTTAACC,0.195
17,AATATCAC,0.407
18,CAATAATA,0.418
19,CACTTATC,0.14
20,AAATTTAC,0.11
21,AACTATAT,0.349
22,AACATATG,0.254
23,ATACCCAG,0.103
24,AAATTATC,0.318
25,AAATTCCG,0.108
26,TCCCAACA,0.111
27,GCATTGGA,-0.0184

row,Sequence,PBM 8-mer E-score
1,ACTAATTC,0.227
2,GACTAATA,0.297
3,TACTAATA,0.357
4,ATTATAGA,0.331
5,AGTATAAA,0.381
6,CCTAATGA,-0.254
7,CAGCAAAC,0.014
8,AGCTGGTA,-0.107
9,CATCCAAA,0.0181
10,ACGGTAAT,0.18
11,CTCCCTAC,-0.109
12,CATATATC,0.398
13,CGACAACA,0.0714
14,GAAGGAGA,-0.255
15,AAATGGTC,-0.0709
16,AAGCAGGT,0.0586
17,ATTATAGG,0.304
18,AATACTAT,0.297
19,ACAGGTCG,-0.216
20,ATTATTGA,0.354
21,AAATTTCA,0.241
22,GGGTTGAC,-0.213
23,AGCCAACA,0.0763
24,TGTTAAAA,0.25
